# Activity calls are given as the source filed them.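 How the source made its calls, unless noted: active means fluorescence slope after compound addition differing from the mean of all screened samples at 99.7% confidence, in either direction; inactive means the rest.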
# Legend:
# [1] = inhibitors of TNFa-induced NFkB p65 translocation, primary screen, imaging, HUVEC, MLSMR starter and 10KST1 sets (AID 438;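 active means inhibition above 20% together with a positive visual image hit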;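 further: compound added about 3h40 before a 20 min TNFalpha stimulation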;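 on inhibition: signal is the nuclear over cytoplasmic p65 intensity ratio per well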); settings: HUVEC TNFa-induced p65 nuclear translocation; cell count: measured here: nuclei count (cytotoxicity indicator), at 2.08 µM; inhibition: at 2 µM, stronger effect = higher value, 0% TNFa-plus-vehicle, 100% no-TNFa wells
# [2] = inhibitors of mutant huntingtin aggregation, primary screen, imaging, exon1htt(103Q)mCFP cells, high-content imaging (AID 483;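 active means visual image review flags a hit and inhibition of aggregation exceeds 20%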;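 further: compound exposure lasted 3 days before fixation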;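 on nuclei count: percent of the per-plate median nuclei count of sample wells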); settings: exon1htt(103Q)mCFP cell line, aggregate imaging, at 2 µM; inhibition of aggregation: stronger effect = higher value; nuclei count: measured here: cell count, toxicity
# [3] = inhibitors of E-selectin induction by TNFa, primary screen, imaging, HUVEC, immunofluorescence, MLSMR starter and 10KST1 sets (AID 487;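 active means visually confirmed hit in the image check and inhibition above 20%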;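 on inhibition: signal is fraction of cell area covered by stained E-selectin grains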;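 on nuclei count: 100% = median nuclei count of all wells on the same plate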); settings: HUVEC TNFalpha-induced E-selectin immunofluorescence imaging, at 2 µM; inhibition: stronger effect = higher value; nuclei count: measured here: cell number, toxicity
# [4] = target: Voltage-gated potassium channel subunit beta-2 (Rattus norvegicus) (UniProt P62483); test: KvBeta enzyme negative modulators, primary screen, biochemical, NADPH fluorescence (AID 622;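 active means fluorescence slope higher than the sample average by over 3 SD, cut at about -0.22 in these data, passing the limit was not always enough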;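 further: slope of raw intensity against log time taken from 70 to 1610 s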); settings: recombinant KvBeta, 4-cyanobenzaldehyde reduction, at 10 µM, stronger effect = higher value
# Voltage-gated potassium channel subunit beta-2 (Rattus norvegicus), sequence (P62483 whole entry, looked up): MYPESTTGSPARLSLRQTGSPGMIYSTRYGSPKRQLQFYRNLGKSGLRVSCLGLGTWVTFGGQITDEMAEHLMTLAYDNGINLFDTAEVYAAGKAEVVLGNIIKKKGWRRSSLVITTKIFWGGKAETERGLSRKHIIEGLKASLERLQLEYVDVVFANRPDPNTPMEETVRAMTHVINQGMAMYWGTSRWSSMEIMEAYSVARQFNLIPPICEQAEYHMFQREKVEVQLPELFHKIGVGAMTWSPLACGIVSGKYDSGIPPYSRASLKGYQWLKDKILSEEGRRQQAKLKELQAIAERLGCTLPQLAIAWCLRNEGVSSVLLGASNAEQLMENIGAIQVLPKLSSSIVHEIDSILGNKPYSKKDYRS
# [5] = target: Voltage-gated potassium channel subunit beta-2 (Rattus norvegicus) (UniProt P62483); test: KvBeta positive modulators, primary screen, biochemical, NADPH fluorescence (AID 623;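 active means NADPH fluorescence slope more negative than the mean of all samples by about 3 SD, 99.7% confidence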;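 further: fluorescence intensity change per second fitted from 20 to 320 s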); settings: Recombinant KvBeta, NADPH fluorescence decrease slope, 10 min; at 10 µM; stronger effect = lower value
# [6] = target: Alpha-2C adrenergic receptor (Homo sapiens) (UniProt P18825); test: modulators of alpha2C/GIRK thallium flux, primary screen, cell-based, HEK293 alpha2C/GIRK1/2 (AID 624); settings: thallium flux BTC fluorescence, at 10 µM, actives lie on both sides;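 further: slope of fluorescence ratio to pre-addition baseline per second over 15 to 24 s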
# Alpha-2C adrenergic receptor (Homo sapiens), sequence (P18825 whole entry, looked up): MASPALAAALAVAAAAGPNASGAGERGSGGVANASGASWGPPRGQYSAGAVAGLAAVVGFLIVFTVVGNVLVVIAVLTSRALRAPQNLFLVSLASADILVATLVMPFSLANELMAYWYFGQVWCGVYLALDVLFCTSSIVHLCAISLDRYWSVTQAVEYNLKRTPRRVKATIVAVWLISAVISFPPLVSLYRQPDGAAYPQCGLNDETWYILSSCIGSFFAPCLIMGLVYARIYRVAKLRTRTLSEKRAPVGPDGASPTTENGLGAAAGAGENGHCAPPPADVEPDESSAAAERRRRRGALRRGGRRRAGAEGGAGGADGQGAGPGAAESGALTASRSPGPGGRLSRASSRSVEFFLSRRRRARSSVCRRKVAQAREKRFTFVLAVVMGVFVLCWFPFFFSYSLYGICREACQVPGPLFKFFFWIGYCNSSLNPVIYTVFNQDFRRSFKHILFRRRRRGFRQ
# [7] = inhibitors of Sendai virus-induced IRF3 signaling, primary screen, TLR/RLR signaling modifier project, cell-based, Sendai virus stimulus, luciferase, 10K MLSCN set (AID 602276;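 active means inhibition at or above 50% at 10 µM; inactive means inhibition below 50%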;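 further: firefly luciferase from ISG56 promoter only with Renilla not read in this screen; 0% = Sendai virus plus DMSO and 100% = medium plus DMSO without virus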); settings: HEK293 RL24 IRF3 luciferase reporter, at 10 µM, stronger effect = higher value
# [8] = inhibitors of poly I:C-induced TLR3 signaling, primary screen, cell-based, poly I:C stimulus, luciferase, 10K MLSCN set (AID 602277;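 active means inhibition of the reporter signal at or above 50%; inactive means inhibition below 50%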); settings: HEK293-TLR3 RL24 IRF3 luciferase reporter, at 10 µM, stronger effect = higher value
SMILES,cell count [1],inhibition [1],inhibition of aggregation [2],nuclei count [2] [%],inhibition [3],nuclei count [3] [%],fluorescence slope [4],NADPH fluorescence slope [5],slope [6],inhibition [7],inhibition [8]
O=C(NC(=O)c1cccc(F)c1)OC[C@@H]1CCCN2CCCC[C@H]12,600,-5.8% (inactive),-12.4% (inactive),77.9,-55.2% (inactive),113,-0.491 (inactive),1.1e-05 (inactive),0.00714 (inactive),8.41% (inactive),28.6% (inactive)
CCCCOCCCNC(=O)c1ccc(NC(C)=O)cc1,416,-1.6% (inactive),1.3% (inactive),99.3,8.8% (inactive),115,-0.45 (inactive),7.9e-06 (inactive),0.00392 (inactive),-11% (inactive),3.52% (inactive)
CCC(Sc1nc(-c2ccccc2)c(C#N)c(=O)[nH]1)C(=O)Nc1cc(C)on1 (stereo not drawn),327,2.5% (inactive),-9.8% (inactive),115,-74.9% (inactive),127,-0.357 (inactive),-1.8e-05 (inactive),0.00594 (inactive),6.22% (inactive),7.77% (inactive)
CC(=O)NCCOc1cccc(OCCNC(C)=O)c1,369,2.8% (inactive),6.8% (inactive),103,-22.5% (inactive),117,-0.432 (inactive),4e-05 (inactive),0.00674 (inactive),-7.84% (inactive),-11.9% (inactive)
COc1ccc(N(CC(=O)O)S(=O)(=O)c2ccc(OC)c(OC)c2)cc1,501,-2.1% (inactive),-12.1% (inactive),99,-11.5% (inactive),111,-0.475 (inactive),6.8e-05 (inactive),0.00634 (inactive),15.4% (inactive),22.3% (inactive)
CCOC(=O)CSc1nnc2n1C(C)(C)Cc1ccccc1-2,305,-0.9% (inactive),0.5% (inactive),51.3,-102% (inactive),117,-0.384 (inactive),-8.4e-05 (inactive),0.00549 (inactive),-15.4% (inactive),-27.1% (inactive)
COc1ccc(-c2oc3ncn(CCN4CCOCC4)c(=N)c3c2-c2ccc(OC)cc2)cc1,688,-9.5% (inactive),17.4% (inactive),75.4,-16.4% (inactive),98,-0.32 (inactive),-6.6e-05 (inactive),0.00302 (inactive),1.98% (inactive),-0.246% (inactive)
CCCc1nnc(NC(=O)NCCN2C(=O)C3C4C=CC(C4)C3C2=O)s1 (stereo not drawn),700,-10.4% (inactive),-8.7% (inactive),76,-78.4% (inactive),125,-0.602 (inactive),1.8e-06 (inactive),0.00718 (inactive),-17.6% (inactive),-19.1% (inactive)
COCCSc1ccccc1C(=O)Nc1nncs1,659,-27.6% (inactive),-7.4% (inactive),99.6,-60.7% (inactive),112,-0.598 (inactive),-2.1e-05 (inactive),0.00672 (inactive),-7.19% (inactive),2.28% (inactive)
O=C(c1ccccc1Br)N1CCN(c2ccccc2)CC1,619,1.2% (inactive),-1.6% (inactive),100,-38.7% (inactive),123,-0.488 (inactive),-0.000203 (inactive),0.00488 (inactive),9.32% (inactive),14.8% (inactive)
CC(C(N)=O)N1C(=O)C2C3C=CC(C3)C2C1=O (stereo not drawn),217,1.8% (inactive),-14% (inactive),105,-33.8% (inactive),121,-0.443 (inactive),-2.4e-05 (inactive),0.00534 (inactive),10.1% (inactive),11.3% (inactive)
O=C(c1ccc(CSCc2ccccc2F)o1)N1CCN(c2ccc(N3CCOCC3)nn2)CC1,504,-13.1% (inactive),40.2% (inactive),79.3,-7.9% (inactive),101,-0.435 (inactive),-1.8e-06 (inactive),0.00478 (inactive),4.73% (inactive),15.4% (inactive)
Cn1nnc2cc(C(=O)N3CCCCCC3)ccc21,933,2.7% (inactive),-9% (inactive),105,-5.7% (inactive),107,-0.478 (inactive),-4.7e-05 (inactive),0.00659 (inactive),-1.25% (inactive),12.6% (inactive)
CCC1CCCCN1C(=O)CSc1nnc(-c2ccc(OC)cc2)o1 (stereo not drawn),599,-4.4% (inactive),20.5% (inactive),96.8,-27.4% (inactive),113,-0.539 (inactive),3e-05 (inactive),0.0067 (inactive),-5.53% (inactive),-21.5% (inactive)
CCOc1ccc(OCc2cccc(C(=O)N3CCOCC3)c2)cc1,383,3.1% (inactive),-7.6% (inactive),101,-148% (inactive),117,-0.407 (inactive),-6.4e-05 (inactive),0.00492 (inactive),-39.6% (inactive),-97.2% (inactive)
COc1ccccc1N1CCN(C(=O)C(Cc2ccccc2)NC(=O)C2CCCCC2)CC1 (stereo not drawn),370,-0.9% (inactive),11.3% (inactive),65.4,-114% (inactive),96.1,-0.428 (inactive),-0.000112 (inactive),0.00516 (inactive),0.074% (inactive),17.7% (inactive)
Cc1ccc(S(=O)(=O)Nc2cc(C(=O)O)ccc2N2CCCCC2)cc1,518,-20.1% (inactive),15.4% (inactive),98.1,-107% (inactive),114,-0.42 (inactive),-2.5e-05 (inactive),0.00575 (inactive),11.2% (inactive),29.2% (inactive)
CCc1ccc(CN(C)CCc2ccccn2)cc1,590,-7.7% (inactive),7.2% (inactive),108,-61.6% (inactive),94,-0.482 (inactive),-0.000258 (inactive),0.00499 (inactive),5.44% (inactive),7.65% (inactive)
O=C(c1ccc2c(c1)[nH]c(=S)n1c3ccccc3nc21)N1CCN(c2ncccn2)CC1,515,4.8% (inactive),-5.1% (inactive),105,-28.7% (inactive),114,-0.347 (inactive),-1.3e-05 (inactive),0.00281 (inactive),13.2% (inactive),19.4% (inactive)
Cc1nnc(SCC(=O)NCCN2C(=O)CSC2=O)s1,413,2.2% (inactive),19.8% (inactive),65.4,-195% (inactive),125,-0.606 (inactive),-1e-05 (inactive),0.00749 (inactive),9.12% (inactive),19.5% (inactive)
CCC(C)(NC(=O)CNC(C)=O)C(=O)NC1CCCCC1 (stereo not drawn),610,-15.7% (inactive),-1.1% (inactive),122,-24.9% (inactive),116,-0.472 (inactive),-0.000295 (inactive),0.00509 (inactive),-6.71% (inactive),-2.23% (inactive)
Cc1occc1C(=O)Nc1nnc(C2CCCCC2)s1,356,7.6% (inactive),-8.9% (inactive),108,14% (inactive),106,-0.526 (inactive),-1.5e-05 (inactive),0.00511 (inactive),-0.797% (inactive),-13.3% (inactive)
Cn1c(=O)c2c(nc(CN3CCN(Cc4ccccc4)CC3)n2Cc2cccc(Cl)c2)n(C)c1=O,488,-13.1% (inactive),6.5% (inactive),100,10.1% (inactive),98,-0.562 (inactive),-5.1e-05 (inactive),0.00606 (inactive),15.9% (inactive),48.7% (inactive)
Cc1cccc2cc(C#N)c(SCCN3CCCCC3)nc12,413,-7.1% (inactive),-42.5% (inactive),108,-46.6% (inactive),108,-0.334 (inactive),-4.3e-05 (inactive),0.00498 (inactive),13.4% (inactive),99% (active)
Cc1nnc(SCC(=O)N2CC(=O)Nc3ccccc32)n1-c1ccccc1,502,-4.7% (inactive),-14.7% (inactive),102,-190% (inactive),134,-0.483 (inactive),-3.9e-05 (inactive),0.00543 (inactive),19.7% (inactive),22.4% (inactive)
CS(=O)(=O)N1CCCC(C(=O)NCc2ccccc2Cl)C1 (stereo not drawn),636,-10.2% (inactive),20.1% (inactive),77.4,-124% (inactive),97.8,-0.59 (inactive),-1.1e-05 (inactive),0.00562 (inactive),3.11% (inactive),8.19% (inactive)
c1ccc(CNc2ncnc3ccccc23)cc1,537,-12.4% (inactive),-8.7% (inactive),70.8,-32.1% (inactive),107,-0.408 (inactive),-4.8e-05 (inactive),0.00588 (inactive),-14.3% (inactive),-78% (inactive)
C/C=C(\CS(=O)(=O)c1ccccc1)S(=O)(=O)c1ccccc1,167,2.2% (inactive),9.7% (inactive),101,-49.3% (inactive),73,-0.508 (inactive),-1.7e-05 (inactive),0.00524 (inactive),19.1% (inactive),21.9% (inactive)

# Source: PubChem BioAssay
